Screens deposited in PubChem BioAssay by National Center for Advancing Translational Sciences (NCATS).
Only some compounds are listed: those with a hit (about 19% of all), similar ones and a draw of the others.
HT1080 IDH1KD tx – HT-1080 IDH1 knockdown cell toxicity (counter line) | HT-1080 IDH1 knockdown viability, ATP luminescence, 48 h | Potency, µM (top dose mostly 46.1 µM), for inactives: top-dose activity, negative = toxicity, most hits filed as cytotoxic | actives 2% (n = 360,000);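 further: 0% = DMSO wells and -100% = cell-free medium wells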
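After a 2 h attachment period, IDH1KD HT-1080 cells took pin-transferred compound for 48 h at 37 °C; ATP-based luminescence after 10 min room-temperature reagent incubation reported viability.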
DT40 TDP1 no CPT – qHTS for Inhibitors of human tyrosyl-DNA phosphodiesterase 1 (TDP1): qHTS in cells in absence of CPT. actives 15% (n = 420,000). DT40 Tdp1-/- hTDP1 cells, no CPT, ATP luminescence, 48 h. Potency, µM (top dose mostly 46.2 µM), for inactives: at the highest dose activity change, negative = growth inhibition, hits mostly inhibitors; further: nearly all actives have a fitted effect of over 55% in size
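No-CPT arm: Tdp1-/-;hTDP1 DT40 cells (400/well) plus compounds, incubated ≥48 hr at 37 °C. Readout CellTiter-Glo luminescence.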
HT1080-NT tox – kills 2HG-producing HT-1080-NT fibrosarcoma cells. HT-1080-NT fibrosarcoma viability, CellTiter-Glo ATP luminescence, 48 h. Potency, µM (series often up to 46.1 µM), without a hit: at the highest dose activity, negative = less viability, hits mostly cytotoxic. actives 1.6% (n = 360,000);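 further: NT is the 2HG producing partner of a matched IDH1 knockdown line; 0% = DMSO-treated cells and -100% = media-only wells without cells; nearly all actives have a fitted effect of over 55% in size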
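HT-1080-NT fibrosarcoma cells (2HG-overproducing), 750 cells/well in RPMI with 5% FBS, dosed after 2 h and incubated 48 h at 37C. CellTiter-Glo luminescence normalized to DMSO and no-cell wells; concentration-response curves fitted and classed.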
KB-V1 MDR tox – kills drug-selected multidrug resistant KB-V1 cells; KB-V1 MDR cells viability, CellTiter-Glo, 72 h; Potency, µM (series often up to 46.1 µM), usual class: cytotoxic; actives 3.4% (n = 400,000); further: nearly all actives have a fitted effect of over 60% in size
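Cytotoxicity toward P-gp-expressing KB-V1 cells was determined as loss of CellTiter-Glo luminescence after 72 h at 37 degrees C. Compounds were tested in quantitative HTS format across a concentration range, with curves fitted to normalized data.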
DT40 TDP1 CPT – growth inhibition of DT40 Tdp1-/-;hTDP1 cells with camptothecin (screen for TDP1 inhibitors); chicken DT40 Tdp1-/-;hTDP1 cells + 20 nM CPT, ATP luminescence, 48 h; Potency, µM (titrated, usually from 46.2 µM), for the others: top-dose activity change, negative = growth inhibition, usual class: inhibitors; actives 12% (n = 420,000); AID 686979; further: nearly all actives have a fitted effect of over 55% in size
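Cell growth measured by CellTiter-Glo luminescence after a minimum 48 h, 37 C compound exposure with 20 nM CPT in Tdp1-knockout DT40 cells stably expressing hTDP1, seeded 400/well; qHTS titration format.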
KB-3-1 tox – KB-3-1 parental cell cytotoxicity. KB-3-1 viability, CellTiter-Glo ATP luminescence, 72 h. Potency, µM (titrated, usually from 46.1 µM), hits mostly cytotoxic. actives 1.4% (n = 400,000); further: nearly all actives have a fitted effect of over 60% in size
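72 h, 37 °C compound treatment of KB-3-1 parental cells; CellTiter-Glo added, 10 min, luminescence read. Data corrected against DMSO-only plates and normalized before curve fitting.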
* hit, by the source's call; i = inactive; ? = inconclusive; . = no result shown. The call rests on the fitted dose curve; in most records, active means well fitted curve in the direction sought with a large enough effect; inconclusive means small, poorly fitted or top-dose-only effect, or another doubt; inactive means no such curve, though single readings can be large; an effect the other way counts as inactive or inconclusive. Unless noted, on the % scale 0 is the no-effect control and ±100 the full control effect; potency means the concentration at half of the fitted maximal effect.

SMILES | HT1080 IDH1KD tx | DT40 TDP1 no CPT | HT1080-NT tox | KB-V1 MDR tox | DT40 TDP1 CPT | KB-3-1 tox
COC(=O)c1scc(S(=O)(=O)C(C)C)c1N/N=C(\C#N)C(=O)c1ccc(Cl)cc1 | ? | 23.1µM* | ? | ? | ? | ?
Cc1cc(C(=O)COC(=O)c2ccc(Cl)c(S(N)(=O)=O)c2)c(C)n1C1CC1 | 2.6% | ? | 0.4% | i | ? | i
N#Cc1nc(COc2cccc(Cl)c2)oc1NCc1ccco1 | -2.2% | 18.4µM* | 15.0% | i | 20.6µM* | i
COc1cc2oc(=O)cc(-c3ccc(-c4ccc(OC(F)(F)F)cc4)cc3)c2c(OC)c1OC | 12.4% | 11.6µM* | 15.6% | i | 16.4µM* | i
Nn1c(C2CCC2)nc2cc(Cl)ccc2c1=O | 11.6% | -4.6% | 2.7% | i | -15.7% | i
CCOC(=O)C1CCN(C(=S)NC2CC3C=CC2C3)CC1 (centres undefined) | 2.5% | -1.9% | 0.1% | i | -5.0% | i
COc1ccccc1NS(=O)(=O)CC12CCC(CC1=O)C2(C)C (centres undefined) | 6.8% | -12.8% | 3.7% | i | -4.4% | i
CC(C)(C)c1ccc(-c2noc(CCC(N)=O)n2)cc1 | 8.6% | ? | 0.3% | i | -21.3% | i
Cc1ccc(-n2c(=O)c3c(cnn3C)n(Cc3ccccc3F)c2=O)cc1 | . | -28.6% | . | i | 18.4µM* | i
O=C(CCCN1C(=O)/C(=C\c2cccc(Br)c2)SC1=S)Nc1ccc(C(=O)O)cc1 | 12.7% | -16.0% | -1.0% | i | 5.7% | i
Cn1c(=O)c2c(SCC(=O)N3CCCc4ccccc43)nc(CC(C)(C)C)nc2n(C)c1=O | 3.8% | ? | 12.3% | i | ? | i
COc1ccc(C(C)(NC(C)=O)c2nc(-c3ccccc3OC)cs2)cc1 (centres undefined) | -25.0% | 11.6µM* | 0.3% | i | 18.4µM* | i
Cc1ccc(CSCC(=O)N/N=C/c2cccc(OC3CSC3)c2)cc1 | 13.2% | ? | -9.5% | i | -24.0% | i
COc1cc(-c2nnc(NC(=O)CCS(=O)(=O)c3ccccc3)o2)cc(OC)c1OC | ? | 14.6µM* | 20.6µM* | i | 16.4µM* | i
CCc1ccc(NC(=O)C2CCN(S(=O)(=O)c3c(C)noc3/C=C\c3ccc(OC)cc3)CC2)cc1 | . | 5.17µM* | . | . | 8.2µM* | .
O=C(NN=C1CCCCCC1)c1ccc2c(c1)OCO2 | -24.0% | -0.5% | -12.5% | i | 6.5% | i
O=[N+]([O-])c1cc(S(=O)(=O)NC2=NCCCCC2)ccc1NCC1CCCCC1 | -11.6% | ? | ? | i | 16.4µM* | ?
COc1cc(/C=N/Nc2nc(Nc3ccccc3)nc(N3CCOCC3)n2)ccc1OC(=O)c1ccco1 | -18.6% | 4.11µM* | -24.0% | i | 7.31µM* | i
CN1CCN(c2nc3ccccc3nc2C(C#N)S(=O)(=O)c2ccccc2)CC1 (centres undefined) | -1.4% | -2.8% | -0.6% | i | 1.2% | ?
COc1ccc(OC)c(CNS(=O)(=O)c2ccc(-c3cc(C(F)(F)F)on3)s2)c1 | . | 8.2µM* | . | . | 8.2µM* | .
O=C1CCC[C@@H]2C[C@@]3(C[C@@H]4CCN1[C@H]24)Nc1cc([N+](=O)[O-])ccc1NC3=NCc1ccccc1 | . | ? | . | i | ? | i
COc1cc2c(cc1OC)C(COc1ccc3c(C)cc(=O)oc3c1)N(C(=O)c1ccc(C)c(C)c1)CC2 (centres undefined) | . | 16.4µM* | . | ? | ? | i
CCOC(=O)[C@]12CCC=C1N(CCC1=CCCCC1)C(=O)[C@H](CC(=O)N1CCSCC1)C2 | 11.2% | ? | 9.3% | i | 18.4µM* | i
CC(C)c1ccc(/C=C2\SC(N3CCCC3)=NC2=O)cc1 | -12.9% | 23.1µM* | -17.1% | i | ? | i
Cc1cccc(OCCOC(=O)c2c(-c3ccccc3)noc2C)c1 | ? | 23.1µM* | ? | ? | ? | ?
SMILES | HT1080 IDH1KD tx | DT40 TDP1 no CPT | HT1080-NT tox | KB-V1 MDR tox | DT40 TDP1 CPT | KB-3-1 tox
O=C(Nc1ccc(-c2nc3ccccc3[nH]2)cc1)c1ccc(C(F)(F)F)cc1 | . | . | . | i | . | i
CC1=C(C(=O)O)CC(S(=O)(=O)O)C1(C)C (centres undefined) | 18.7% | -3.5% | 1.0% | i | 5.7% | i
Cc1cccc(CS(=O)(=O)CC2Nc3ccc(C(=O)NCc4ccccc4)cc3NC2=O)c1 (centres undefined) | . | 6.51µM* | . | i | 11.6µM* | i
CC(OC(=O)CSc1ccccc1)C(=O)NC1CCCCC1C (centres undefined) | 3.6% | -5.0% | 6.6% | i | 3.7% | i
CCNC(=O)CC1C(=O)N(c2ccccc2)C(=O)N1CCc1ccc(OC)cc1 (centres undefined) | 6.7% | -8.4% | 17.8% | i | ? | i
N#Cc1cn(CCCOc2ccccc2)c2ccccc12 | -9.3% | 23.1µM* | -5.4% | ? | 9.2µM* | ?
O=C(CCN1C(=O)/C(=C\c2cccc(Br)c2)SC1=S)NCCCN1CCOCC1 | -16.3% | ? | -12.3% | i | ? | i
COc1ccccc1-c1nn2c(=O)cc(CN3CCN(C(=O)/C=C/c4ccccc4)CC3)nc2s1 | . | 23.1µM* | . | i | ? | i
O=C(Nc1ccc(F)cc1F)C1CCN(S(=O)(=O)c2cccnc2)CC1 | 9.9% | 4.3% | 24.4% | i | -5.9% | i
